# Inconclusive results are not listed. Activity calls are given as the source filed them. How the source made its calls: active means hit-call score of the fitted dose curve at least 0.9, where 1 is the maximum; inconclusive means response in the unintended direction; inactive means score below 0.9.
# Molecular target: Androgen Receptor/SRC-1 Co-activator, AR (gene 367) (UniProt P10275)
# Assay: OT_AR_ARSRC1_0480: Odyssey Thera (OT) 8-hour HEK293T Protein-Complementation Assay for Androgen Receptor/SRC-1 Co-activator (AID 2283354);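 further: hits raise the complementation signal above DMSO so AC50 marks enhancers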
# Method: OT_AR_ARSRC1_0480 is a cell-based, single-readout assay that uses HEK293T, a human kidney cell line, with measurements taken at 8 hours after chemical dosing in a 384-well plate.OT_AR_ARSRC1_0480 is one of one assay component(s) measured or calculated from the OT_AR_ARSRC1_0480 assay. It is designed to make measurements of protein fragment complementation, a form of binding reporter, as detected with fluorescence intensity signals by Protein-fragment Complementation technology.Data from the assay component OT_AR_ARSRC1_0480 was analyzed into 1 assay endpoint. This assay endpoint, OT_AR_ARSRC1_0480, was analyzed in the positive analysis fitting direction relative to DMSO as the negative control and baseline of activity. Using a type of binding reporter, measures of receptor for gain-of-signal activity can be used to understand the binding at the pathway-level as they relate to the gene AR. Furthermore, this assay endpoint can be referred to as a primary readout, because the performed assay has only produced 1 assay endpoint. To generalize the intended target to other relatable targets, this assay endpoint is annotated to the nuclear receptor intended target family, where the subfamily is steroidal.
# Protein-fragment complementation assay, or PCA, is a method for the identification and quantification of protein-protein interactions. In the PCA, the proteins of interest ("bait" and "prey") are each covalently linked to fragments of a third protein (e.g. DHFR, which acts as a "reporter"). Interaction between the bait and the prey proteins brings the fragments of the reporter protein in close proximity to allow them to form a functional reporter protein whose activity can be measured. The OT AR / SRC-1 assay assessed androgen receptor chemical interactions using a rapidly maturing, intensely fluorescent mutant of YFP known as Venus, rationally dissected into two separate fragments. […] Fusion constructs were transfected into HEK293T cells with a (Gly4Ser)2 linker between the AR/SRC-1 and YFP fragment genes to facilitate complementation when interacting proteins bring fragments into close proximity. The construct is stably expressed in HEK293T cells. […] Images were acquired on an Evotec Opera at 2 wavelengths (488 and 635nm), and the ratio of fluorescence in the nucleus relative to fluorescence in the cytoplasm (N/C Ratio) in the 488nm channel was calculated for a minimum of 400 cells per image. Both agonists and antagonists of the AR receptor induce nuclear translocation to varying degrees. […] The OT AR/SRC-1 assay was also run for 16 hours (see description for OT_AR_ARSRC1_0960).
# Chain of Androgen Receptor/SRC-1 Co-activator, AR (gene 367) (P10275 whole entry, looked up): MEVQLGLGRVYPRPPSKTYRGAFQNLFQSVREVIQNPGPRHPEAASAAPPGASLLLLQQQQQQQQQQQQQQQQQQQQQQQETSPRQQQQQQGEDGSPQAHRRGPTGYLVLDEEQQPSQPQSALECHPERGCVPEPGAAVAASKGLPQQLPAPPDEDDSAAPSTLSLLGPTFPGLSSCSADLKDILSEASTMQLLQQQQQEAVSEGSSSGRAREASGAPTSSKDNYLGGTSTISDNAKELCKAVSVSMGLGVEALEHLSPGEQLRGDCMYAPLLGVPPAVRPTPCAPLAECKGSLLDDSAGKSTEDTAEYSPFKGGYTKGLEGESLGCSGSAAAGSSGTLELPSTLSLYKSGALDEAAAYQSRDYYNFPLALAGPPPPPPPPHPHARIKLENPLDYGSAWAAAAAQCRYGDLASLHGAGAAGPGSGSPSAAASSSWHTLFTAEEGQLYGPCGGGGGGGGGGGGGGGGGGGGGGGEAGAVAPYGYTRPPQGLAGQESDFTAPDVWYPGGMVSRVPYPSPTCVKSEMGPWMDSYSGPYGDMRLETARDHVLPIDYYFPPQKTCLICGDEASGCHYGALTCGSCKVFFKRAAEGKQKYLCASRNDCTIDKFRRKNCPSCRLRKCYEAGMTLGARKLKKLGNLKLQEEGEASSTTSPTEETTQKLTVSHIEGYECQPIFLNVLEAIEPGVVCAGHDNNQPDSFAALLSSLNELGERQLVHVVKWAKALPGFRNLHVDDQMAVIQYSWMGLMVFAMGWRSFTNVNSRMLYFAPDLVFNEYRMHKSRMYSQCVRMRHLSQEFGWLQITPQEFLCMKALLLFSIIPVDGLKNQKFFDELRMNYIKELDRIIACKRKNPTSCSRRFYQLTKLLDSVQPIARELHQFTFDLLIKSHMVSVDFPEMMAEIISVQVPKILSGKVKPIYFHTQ
SMILES,AC50,outcome
COc1cc(C(=O)NC2CCN(C)CC2)ccc1Nc1ncc2c(n1)N(C1CCCC1)CC(F)(F)C(=O)N2C,52.5 µM (active),
O=C(Nc1ccc(Cl)cc1)Nc1ccc(Cl)c(Cl)c1,,inactive
CN(C)C(=O)C1(N2CCCCC2)CCN(CC[C@@]2(c3ccc(Cl)c(Cl)c3)CN(C(=O)c3ccccc3)CCO2)CC1,16.6 µM (active),
CN(C)c1ccc(C(=C2C=CC(=[N+](C)C)C=C2)c2ccc(N(C)C)cc2)cc1,3.28 µM (active),
COCC(C)OCC(C)OCC(C)O (centres undefined),,inactive
Oc1ccc2ccccc2c1,,inactive
O=c1c(-c2ccc(O)cc2)coc2cc(O)cc(O)c12,,inactive
O=C(O)c1ccccc1C(=O)OCc1ccccc1,,inactive
CCCC(=O)OCCC(C)C,,inactive
Cc1cc(F)ccc1-c1cc(N2CC[C@@H](O)[C@H]2CO)ncc1N(C)C(=O)C(C)(C)c1cc(C(F)(F)F)cc(C(F)(F)F)c1,23.6 µM (active),
CCN(Cc1cccnc1)C(=O)c1cccc(Cl)c1[C@]1(C)C(=O)N(Cc2ccc(OC)cc2OC)c2ccc(Cl)cc21,,inactive
Cc1c2ccccc2c(C)c2c1ccc1ccccc12,11.6 µM (active),
Cc1occc1C(=O)Nc1ccc(C(=O)N2CCC(F)(F)/C(=C\C(=O)N3CCC(N4CCCCC4)CC3)c3ccccc32)cc1,,inactive
NC(=O)c1nc(-c2cccc(-c3cc(F)ccc3OCC(F)(F)C(F)(F)F)c2)n[nH]1,50 µM (active),
CCCCCCCCCC(=O)O,,inactive
CN(C[C@@H](CC[N+]12CCC(C3CCCCC3)(CC1)CC2)c1ccc(Cl)c(Cl)c1)C(=O)c1cc(C(F)(F)F)cc(C(F)(F)F)c1,20.9 µM (active),
OCCO,,inactive
NCc1cccc(C2CCN(C(=O)c3ccc(C#Cc4ccccc4F)o3)CC2)c1,13.3 µM (active),
CCCCOC(=O)c1ccc(O)cc1,,inactive
